The target of test [1] is Cytochrome P450 3A4 (Homo sapiens) (UniProt P08684). As to the kind of experiment: qHTS Assay for Inhibitors and Substrates of Cytochrome P450 3A4 (AID 884). Note: % is set by controls: 0 for no effect and ±100 for the full control effect; nearly all actives have a fitted effect of over 50% in size. Summed up: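 Luminescent readout of luciferin produced by CYP3A4 (20 nM) dealkylation of Luciferin-PPXE, 25 uM (its KM). NADPH-driven reaction ran 60 min at RT after 10 min compound preincubation; data scaled to 57 uM ketoconazole as 100% inhibition.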
Chain of Cytochrome P450 3A4 (Homo sapiens) (P08684 whole entry, looked up): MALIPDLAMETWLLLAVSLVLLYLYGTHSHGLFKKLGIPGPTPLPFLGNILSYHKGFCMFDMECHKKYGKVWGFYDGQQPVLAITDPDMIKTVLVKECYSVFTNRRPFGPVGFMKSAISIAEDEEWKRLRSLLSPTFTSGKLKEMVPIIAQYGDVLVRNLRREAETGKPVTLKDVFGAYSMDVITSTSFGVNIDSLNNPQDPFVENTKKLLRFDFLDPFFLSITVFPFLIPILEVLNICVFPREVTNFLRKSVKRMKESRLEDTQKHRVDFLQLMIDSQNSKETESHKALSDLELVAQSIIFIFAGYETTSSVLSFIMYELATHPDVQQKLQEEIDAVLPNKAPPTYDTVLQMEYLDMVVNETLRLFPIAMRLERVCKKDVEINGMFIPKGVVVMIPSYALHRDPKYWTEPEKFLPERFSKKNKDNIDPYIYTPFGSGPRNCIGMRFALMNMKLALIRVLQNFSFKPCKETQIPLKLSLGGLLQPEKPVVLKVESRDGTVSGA
On the technique in general: qHTS replaces the single test concentration by a dilution series.

Test [2] can be described thus: Confirmation and Secondary Assay for Modulators of Hemoglobin Beta Chain Splicing at IVS2 654 locus (AID 910).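 Note: HeLa cells stably carrying EGFP split by mutant beta-globin IVS2-654 intron; % of control where 0% means no effect.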 In short, it runs like this:
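HeLa cells stably expressing EGFP interrupted by β-globin IVS2-654 intron, seeded overnight in Opti-MEM/2% FCS, then treated 2 days at 37 °C. Restored splicing read as total peak GFP intensity per well by laser scanning cytometry (488 nm excitation, 500–520 nm emission); 500 nM antisense PNA as control.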

A short description of test [3]: Confirmation and Secondary Assay for Modulators of Hemoglobin Beta Chain Splicing at IVS2 705 locus (AID 930).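 Note: HeLa cells stably expressing the EGFP-705 splicing reporter; GFP fluorescence per well restored by corrected splicing of the IVS2-705 intron in EGFP; % of control where 0% means no effect.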 In short, it runs like this:
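HeLa cells stably carrying EGFP interrupted by mutant beta-globin intron 2 (IVS2-705) treated 2 days at 37C with compound; 500 nM antisense PNA as control. Correct splicing read as total peak GFP intensity per well by laser-scanning cytometry.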

The nature of test [4]: qHTS Assay for Lipid Storage Modulators (AID 1519; calls by dose curve; for activity change, negative = inhibition: % is set by controls: 0 for no effect and ±100 for the full control effect). Particulars: Drosophila S3 cells, BODIPY lipid droplet/cell ratio, laser cytometry, cells loaded with oleic acid; for activity change, negative = inhibition: at 57.5 µM (top of the series). In short, it runs like this:
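Cells seeded at 5,000 per well were treated with compounds over a concentration series and loaded with oleic acid (400 uM, as added). Lipid droplet fluorescence (488 nm excitation, 500-530 nm channel) was read by laser-scanning cytometry and normalized to 20 uM Triacsin C.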

Test [5] addresses Ubiquitin carboxyl-terminal hydrolase 1 (Homo sapiens) (UniProt O94782). Kind of test: Inhibitors of USP1/UAF1: Pilot qHTS (AID 504865).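 Note: rhodamine fluorescence freed from ubiquitin-rhodamine substrate followed over time; top concentration of the series differs between compounds; % is set by controls: 0 for no effect and ±100 for the full control effect; nearly all actives have a fitted effect of over 35% in size.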 Summed up: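 USP1/UAF1 complex (1nM) preincubated with compound 15 min at room temperature, then Ub-Rho substrate (150nM final) added. Fluorescence read kinetically at 480/540 nm, 6 reads every 60 seconds. Buffer: 50mM HEPES pH 7.8, 0.5mM EDTA, 0.1 mg/ml BSA, 1mM TCEP, 0.01% Tween-20.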

[6] abbreviates: measured here: cell count channel max response.
The mark [7] stands for this setting: measured here: lipid channel max response.

Consider 19 molecules from PubChem BioAssay (NCATS).

Results filed as inconclusive are left out. The source made the active and inactive calls. Unless noted, calls come from the whole dose curve; as a rule, active = well fitted curve in the direction sought with a large enough effect; inconclusive = small, poorly fitted or top-dose-only effect, or another doubt; inactive = no such curve, though single readings can be large; an effect the other way counts as inactive or inconclusive.

Chain of Ubiquitin carboxyl-terminal hydrolase 1 (Homo sapiens) (O94782 whole entry, looked up): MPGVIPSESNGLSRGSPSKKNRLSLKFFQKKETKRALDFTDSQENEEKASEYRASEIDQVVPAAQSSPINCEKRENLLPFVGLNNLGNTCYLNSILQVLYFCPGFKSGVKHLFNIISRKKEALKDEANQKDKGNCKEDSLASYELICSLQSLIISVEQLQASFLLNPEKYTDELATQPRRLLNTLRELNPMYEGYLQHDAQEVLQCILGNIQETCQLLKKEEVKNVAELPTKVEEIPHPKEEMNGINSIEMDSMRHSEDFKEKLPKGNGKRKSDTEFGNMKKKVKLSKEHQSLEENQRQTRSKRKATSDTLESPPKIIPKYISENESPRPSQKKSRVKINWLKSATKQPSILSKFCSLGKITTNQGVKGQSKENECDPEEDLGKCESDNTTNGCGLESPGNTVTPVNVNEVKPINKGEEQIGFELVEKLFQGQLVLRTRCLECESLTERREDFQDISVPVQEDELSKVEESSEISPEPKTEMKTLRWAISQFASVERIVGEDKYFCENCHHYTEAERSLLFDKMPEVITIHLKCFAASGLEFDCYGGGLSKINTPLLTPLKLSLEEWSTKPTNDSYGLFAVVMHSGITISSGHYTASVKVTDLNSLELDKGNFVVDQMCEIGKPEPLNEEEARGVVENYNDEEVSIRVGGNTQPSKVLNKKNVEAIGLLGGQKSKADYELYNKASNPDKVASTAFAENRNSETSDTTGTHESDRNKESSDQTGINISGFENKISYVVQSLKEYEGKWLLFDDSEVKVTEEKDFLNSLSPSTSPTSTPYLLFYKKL

For the molecule `CC1(C)Oc2ccc3ccc(=O)oc3c2CC1O` (configuration not stated), the Potency entry in test [1], in test [2], in test [3] and in test [5] was “inactive” each time. Further, the activity change, negative = inhibition in test [4] is -1.55% (inactive). Also, the figures for the max response in test [4] (setting [6]) and in test [4] (setting [7]) were 16% and 13.9%, respectively.

Consider `CC(=O)O[C@]1(C)CC[C@]23CC1C(C)(C)C2CC[C@@H]3C` (some centres not stated), for which the Potency result in test [1], in test [2], in test [3] and in test [5] was “inactive” each time. Further, the activity change, negative = inhibition in test [4] was 3.63% (inactive). Also, the max response in test [4] (setting [6]) came out at 7.64%; in test [4] (setting [7]), 13.6%.

On to `C[C@@H]1/C(=N/O)CC2C[C@@H]1C2(C)C`, for which the Potency entry in test [1], in test [2], in test [3] and in test [5] was “inactive” throughout. Also, in test [4], the activity change, negative = inhibition is 2.67% (inactive). For the same molecule, the figures for the max response in test [4] (setting [6]) and in test [4] (setting [7]) were 9.02% and 13.7%, respectively.

On to `C=C(C)C1Cc2c(ccc(C(=O)O)c2O)O1` (configuration not stated), for which the Potency result in test [1], in test [2], in test [3] and in test [5] was “inactive” throughout. Further, the activity change, negative = inhibition in test [4] is 5.26% (inactive). In addition, the figures for the max response in test [4] (setting [6]) and in test [4] (setting [7]) were 17% and 23.8%, respectively.

For the molecule `OCC1OC(n2cnc3c(Cl)nc(Cl)nc32)C(O)C1O` (configuration not stated), the Potency entry in test [1], in test [2], in test [3] and in test [5] was “inactive” in each case. In test [4], the activity change, negative = inhibition was 6.74% (inactive). For the same molecule, the results for the max response in test [4] (setting [6]) and in test [4] (setting [7]) were 16.5% and 22.9%, respectively.

With `Nc1ncnc2c1nc(Cl)n2C1OC(CO)C(O)C1O` (configuration not stated), the Potency result in test [1], in test [2], in test [3] and in test [5] was “inactive” throughout. For the same molecule, the activity change, negative = inhibition in test [4] is 3.24% (inactive). The max response in test [4] (setting [6]) is 5.55%; in test [4] (setting [7]), 12.1%.

Turning to `Nc1ncnc2nc(Cl)[nH]c12`, the Potency entry in test [1], in test [2], in test [3] and in test [5] was “inactive” throughout. Besides, the activity change, negative = inhibition in test [4] is 2.56% (inactive). Also, the max response in test [4] (setting [6]) was -7.94%; in test [4] (setting [7]) it was -3%.

With `Nc1nc2c([nH]c(=O)n2C2OC(CO)C(O)C2O)c(=O)[nH]1` (configuration not stated), the Potency entry in test [1], in test [2], in test [3] and in test [5] was “inactive” throughout. Further, the activity change, negative = inhibition in test [4] is 1.54% (inactive). Also, the max response in test [4] (setting [6]) stood at 9.74%; in test [4] (setting [7]) it was 13.6%.

As to `Nc1nc2c(nc(Cl)n2C2OC(CO)C(O)C2O)c(=O)[nH]1` (configuration not stated), the Potency result in test [1], in test [2], in test [3] and in test [5] was “inactive” throughout. Besides, the activity change, negative = inhibition in test [4] is 3.5% (inactive). The max response in test [4] (setting [6]) stood at 20%; in test [4] (setting [7]), 24.4%.

As for `COc1cc(-c2coc3cc(O[C@H]4OC(CO)C(O)C(O)C4O)c(OC)c(O)c3c2=O)cc(O)c1OC` (some centres not stated), the Potency result in test [1], in test [2], in test [3] and in test [5] was “inactive” throughout. The activity change, negative = inhibition in test [4] was 7.43% (inactive). Besides, the max response in test [4] (setting [6]) is 6.4%; in test [4] (setting [7]) it was 13.8%.

In the case of `Cc1onc(-c2ccccc2)c1C(=O)NC1C(=O)N2C(C(=O)O)C(C)(C)S[C@@H]12` (some centres not stated), the Potency result in test [1], in test [2], in test [3] and in test [5] was “inactive” throughout. Also, in test [4], the activity change, negative = inhibition is 9.92% (inactive). For the same molecule, the max response was found to be 9.88% in test [4] (setting [6]) and 24.8% in test [4] (setting [7]).

As to `CC1(O)CC2C(CC1O)C2(C)C` (configuration not stated), the Potency entry in test [1], in test [2], in test [3] and in test [5] was “inactive” throughout. Besides, in test [4], the activity change, negative = inhibition is 2.85% (inactive). For the same molecule, the max response was -5.99% in test [4] (setting [6]) and -2.1% in test [4] (setting [7]).

With `COC(=O)C(C)c1ccc(C(=O)c2cccs2)cc1` (configuration not stated), the Potency result in test [1], in test [2], in test [3] and in test [5] was “inactive” each time. For the same molecule, the activity change, negative = inhibition in test [4] is 9.81% (inactive). For the same molecule, the max response in test [4] (setting [6]) was -1.55%; in test [4] (setting [7]), 12.4%.

As for `C/C=C1\C2C=C(C)C[C@@]1(N)c1ccc(=O)[nH]c1C2`, the Potency entry in test [1], in test [2], in test [3] and in test [5] was “inactive” in each case. Moreover, the activity change, negative = inhibition in test [4] was 13.7% (inactive). The values for the max response in test [4] (setting [6]) and in test [4] (setting [7]) were 9.87% and 26.4%, respectively.

Regarding `CN(C)CC/C=C1/c2ccccc2COc2ccccc21`, the Potency result in test [1], in test [2], in test [3] and in test [5] was “inactive” throughout. For the same molecule, the activity change, negative = inhibition in test [4] was 0.286% (inactive). In addition, the figures for the max response in test [4] (setting [6]) and in test [4] (setting [7]) were 3.97% and 10.6%, respectively.

On to `CC(=O)OCC1OC(n2cnc3c(=O)[nH]cnc32)C(OC(C)=O)C1OC(C)=O` (configuration not stated), for which the Potency entry in test [1], in test [2], in test [3] and in test [5] was “inactive” throughout. Besides, in test [4], the activity change, negative = inhibition is 3.9% (inactive). In addition, the max response in test [4] (setting [6]) was 9.07%; in test [4] (setting [7]) it was 13.2%.

`CNC1C(O)[C@@H]2OC(O[C@@H]3C(O)C(O)C(N)C[C@H]3N)C(N)C[C@H]2O[C@H]1O[C@@H]1OC(CO)C(N)C(O)C1O` (some centres not stated): the Potency result in test [1], in test [2], in test [3] and in test [5] was “inactive” throughout. In addition, the activity change, negative = inhibition in test [4] was 6.47% (inactive). In addition, the max response in test [4] (setting [6]) came to 16.9%; in test [4] (setting [7]), 24.6%.

As to `CC(=O)OCC1OC(n2c(Br)nc3c(=O)[nH]c(N)nc32)C(OC(C)=O)C1OC(C)=O` (configuration not stated), the Potency entry in test [1], in test [2], in test [3] and in test [5] was “inactive” in each case. Further, the activity change, negative = inhibition in test [4] is 1.02% (inactive). The values for the max response in test [4] (setting [6]) and in test [4] (setting [7]) were 9.1% and 10.5%, respectively.

`CC1CCC2(OC1)OC1CC3C4CCC5CC(O)CCC5(C)C4=CCC3(C)C1C2C` (configuration not stated): the Potency entry in test [1], in test [3] and in test [5] was “inactive” each time. In addition, in test [4], the activity change, negative = inhibition is -0.725% (inactive). In addition, the max response in test [4] (setting [6]) was found to be 2.89%; in test [4] (setting [7]) it was 3.25%.
